Screening data (PubChem)
12-LOX inh: blocks human arachidonate 12S-lipoxygenase; P18054; purified 12hLO, xylenol orange hydroperoxide absorbance; Potency, µM (series often up to 108 µM), for the others: top-dose activity change, negative = inhibition, hits mostly inhibitors; 580,000 compounds, 1.1% hits; AID 1671190; also: % is scaled to controls: 0 for no effect and ±100 for the full control effect
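Purified human 12hLO at 150 nM in 25 mM Hepes, 0.01% Triton X-100, pH 7.0, preincubated 15 min at room temperature with compound. Reaction started with 40 uM arachidonic acid, 30 min at room temperature. Hydroperoxide measured by Fe-xylenol orange, 573/405 nm absorbance ratio.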
BAZ2B block: BAZ2B (human) inhibition. AlphaScreen BAZ2B-H3K14Ac peptide displacement. Potency, µM (series often up to 114 µM), for inactives: at the top dose activity change, negative = inhibition, actives largely listed as inhibitors. 360,000 compounds, 4.4% hits. AID 504333; also: % is scaled to controls: 0 for no effect and ±100 for the full control effect; nearly all actives have a fitted effect of over 60% in size
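AlphaScreen displacement: compounds (up to 110uM) incubated 30 min at room temperature with a preformed 50 nM BAZ2B/50 nM biotinylated H3K14Ac peptide complex in PBS pH 7.4 with Tween-20. Donor and acceptor beads at 10 ug/mL final added, 20 min light-protected before reading.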
PLK1 PBD inh: blocks phosphopeptide binding to human PLK1 polo-box domain; 360,000 compounds, 2.8% hits; Potency, µM, for inactives: max response, negative = inhibition, hits mostly inhibitors; AID 720504; P53350; Plk1 PBD binding of FITC phosphopeptide, fluorescence polarization; also: series mostly up to about 57 µM; % is scaled to controls: 0 for no effect and ±100 for the full control effect; nearly all actives have a fitted effect of over 65% in size
Target sequence (P53350 whole entry, looked up, the tested form may be a part): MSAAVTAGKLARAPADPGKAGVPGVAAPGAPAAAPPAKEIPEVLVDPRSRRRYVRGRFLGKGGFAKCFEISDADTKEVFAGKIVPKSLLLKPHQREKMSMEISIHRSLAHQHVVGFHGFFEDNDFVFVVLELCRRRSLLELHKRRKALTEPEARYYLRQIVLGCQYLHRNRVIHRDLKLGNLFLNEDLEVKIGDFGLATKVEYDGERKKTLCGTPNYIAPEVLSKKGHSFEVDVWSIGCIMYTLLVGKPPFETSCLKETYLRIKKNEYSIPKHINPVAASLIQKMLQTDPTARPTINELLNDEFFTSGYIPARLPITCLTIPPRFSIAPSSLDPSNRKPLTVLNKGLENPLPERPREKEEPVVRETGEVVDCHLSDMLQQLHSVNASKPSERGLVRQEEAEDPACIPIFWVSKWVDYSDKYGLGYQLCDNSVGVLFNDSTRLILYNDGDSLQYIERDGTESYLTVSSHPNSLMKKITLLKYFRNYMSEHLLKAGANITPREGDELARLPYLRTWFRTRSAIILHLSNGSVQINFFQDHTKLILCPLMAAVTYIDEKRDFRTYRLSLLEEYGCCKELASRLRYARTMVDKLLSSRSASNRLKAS
G9a block: inhibitors of human histone lysine methyltransferase G9a | Q96KQ7 | G9a H3K9 monomethylation, AlphaScreen, 2 h | Potency, µM (titrated, usually from 102 µM), inactives show top-dose activity, negative = inhibition, most hits filed as inhibitors | 350,000 compounds, 8.8% hits | AID 504332; also: % is scaled to controls: 0 for no effect and ±100 for the full control effect; nearly all actives have a fitted effect of over 75% in size
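Compounds were preincubated with 20 nM G9a for 15 min, after which biotinylated H3K9 peptide (500 nM) and SAM (20 uM) started a 2 h room-temperature reaction. Monomethylated product was quantified by antibody-based AlphaScreen chemiluminescence.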
JMJD2A Tudor: blocks the human JMJD2A Tudor domain | O75164 | Potency, µM (doses to about 114 µM), for inactives: top-dose activity change, negative = inhibition, usual class: inhibitors | 390,000 compounds, 4.4% hits | AID 504339 | AlphaScreen JMJD2A-Tudor / H3K4me3 peptide binding; also: % is scaled to controls: 0 for no effect and ±100 for the full control effect; nearly all actives have a fitted effect of over 50% in size
HP1b chromo inh: HP1-beta chromodomain-methylated histone interaction inhibition; Potency, µM (top dose mostly 114 µM), for the others: at the top dose activity change, negative = inhibition, hits mostly inhibitors; 390,000 compounds, 0.56% hits; AlphaScreen HP1-beta / biotin-H3K9me3 peptide binding; also: nearly all actives have a fitted effect of over 70% in size
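AlphaScreen: HP1-beta (50 nM) preformed 30 min with biotin-H3(1-18)K9me3 peptide (50 nM) in PBS pH 7.4, 0.01% Tween-20. Compound added for 30 min at RT, then streptavidin donor/nickel chelate acceptor beads (10 ug/mL) for 30 min.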
Active calls of the source: *; ? = inconclusive; . = no result given; [ ] = another dose, or the depositor's remark. An excerpt weighted towards active compounds, which were near 9% of everything screened. Calls follow the shape of the dose curve; as a rule, active = well fitted curve in the direction sought with a large enough effect; inconclusive = small, poorly fitted or top-dose-only effect, or another doubt; inactive = no such curve, though single readings can be large; an effect the other way counts as inactive or inconclusive. Potency is read from the fitted curve at half-maximal effect.

SMILES | 12-LOX inh | BAZ2B block | PLK1 PBD inh | G9a block | JMJD2A Tudor | HP1b chromo inh
CC(=O)Nc1ccc(Nc2cc(C)nc3c(-c4ccccc4)c(C)nn23)cc1 | -11% | -2% | 14% | 96%[59 µM] | -3% | 40%
O=C(NCCN1CCNC1=O)C1CCC(=O)N(Cc2ccccc2F)C1 (stereo not given) | 0% | 0% | 3% | ? | -3% | 29%
CC1(C)CC(=O)C2=C(C1)Nc1ccccc1NC2c1cccc(F)c1 (stereo not given) | 11µM* | 23% | -6% | . | -8% | 35%
COc1ccc(Nc2cc(C)c3ccc(O)cc3n2)cc1 | ? | -32% | 0% | . | -16% | 20%
CC(C)(C)NC(=O)C1CC(=O)N(CCc2ccc(F)cc2)C1 (stereo not given) | 7% | 13% | -8% | 21% | -10% | 41%
Cc1cc(NN)nc(NS(=O)(=O)c2ccc(Cl)cc2)n1 | -11% | -17% | 2% | ? | -3% | 11%
CNC(=O)c1c(NC(=O)c2ccco2)sc(C)c1C | 3% | 1% | -8% | -3% | -11% | 18%
CCCc1ccc(C2Sc3ccccc3NC3=C2C(=O)c2ccccc23)cc1 (stereo not given) | -27% | 10µM* | . | 7.9µM* | 16µM* | ?
CCc1cc(C(=O)Nc2cc(S(=O)(=O)N(CC)CC)ccc2N2CCN(C)CC2)sc1C | ? | -10% | 0% | 35µM* | -20% | 49%
CCCC(=O)NC(c1ccccc1Cl)c1ccc2cccnc2c1O (stereo not given) | -5% | -34% | -13% | 41% | -27% | 41%
O=C(NCCCN1CCOCC1)c1onc(CSc2nc3ccccc3[nH]2)c1C(=O)NCCCN1CCOCC1 | -7% | -25% | -18% | 50µM* | -19% | 53%
Cc1ccc(C(=O)n2c(=S)nc3ccccn32)cc1 | . | 9% | . | 25µM* | . | .
C=CCn1c(SCC(=O)Nc2ccc(N(C)C)cc2)nnc1-c1cccc(C)c1 | 0% | 45µM* | -10% | 7.9µM* | 50µM* | -58%
CN(C)CCCN=c1c2ccccc2n(C)c2[nH]c(=O)n(C)c(=O)c12 | 22µM* | . | . | . | . | .
COc1ccc(C(=O)OCC(=O)N2C(C)CCCC2C)cc1[N+](=O)[O-] (stereo not given) | 5% | -13% | 0% | 9% | -21% | 34%
CCn1c2ccccc2c2cc(NC(=O)CN3CCCC3)ccc21 | 6% | -43% | -11% | ? | ? | -14%
Cc1ccc(N=C2C(=O)Nc3ccc(C)c(Br)c32)cc1 | . | ? | -13% | 1.3µM* | ? | -18%
Cc1ccc(C2/C(=C(\O)c3c(C)nc4c(C)cccn34)C(=O)C(=O)N2CCN(C)C)o1 (stereo not given) | -27% | . | -7% | . | -11% | 33%
Cc1ccc(S(=O)(=O)NN2C(=O)/C(=C/c3cccs3)SC2=S)cc1 | ? | ? | ? | 20µM* | ? | -14%
Cc1cc(C)nc(NS(=O)(=O)c2ccc(NC(=O)c3nn(-c4ccccc4)ccc3=O)cc2)n1 | 4% | -3% | 3% | 16% | 14% | 42%
CCN(CC)S(=O)(=O)c1ccc(/C=C/C(=O)Nc2ccc(N3CCOCC3)cc2)cc1 | -8% | ? | -13% | 45µM* | ? | -18%
COC(=O)c1scc(-c2ccc(C)cc2)c1S(=O)(=O)Nc1cccc(Cl)c1C | -22% | -6% | . | 10%[59 µM] | -17% | 16%
O=C(Cc1csc(NC(=O)Nc2ccc(Cl)cc2)n1)NC1CCCC1 | ? | -28% | -1% | ? | -18% | 19%
CCOc1cc(/C=C2/C(=N)N3C(=NC2=O)SN=C3S(=O)(=O)C(C)C)ccc1OC(=O)c1ccco1 | ? | -35% | 27µM* | 35µM* | -25% | -5%
Cc1cc2c(cc1S(=O)(=O)N1CCN(c3cccc(C)c3C)CC1)OCC(=O)N2 | 10% | 15% | 0% | . | -8% | 23%
SMILES | 12-LOX inh | BAZ2B block | PLK1 PBD inh | G9a block | JMJD2A Tudor | HP1b chromo inh
O=C(CN1C(=O)c2ccc(Br)cc2C1=O)NCC1CCCO1 (stereo not given) | 0% | -4% | -15% | . | -10% | 17%
COc1cc2c(cc1NC(=O)c1ccccc1-c1ccccc1C(=O)O)-c1ccccc1C2 | -20% | . | 42µM* | . | . | .
COc1ccc(N=Cc2c(O)n(-c3cccc(C)n3)c(=O)c3ccccc23)cc1 | ? | -33% | -6% | ? | 0%[57.1 µM] | 20%
CCCCCCCCCCOS(=O)(=O)O | -2%[176 µM] | . | . | . | . | .
C=CCn1c(CNC(=O)c2cccs2)nnc1SCc1ccc(Cl)cc1Cl | -18% | 0% | -1% | -1% | -9% | -2%
COc1ccc(Nc2nc(NCc3ccco3)nc(N/N=C/c3ccccc3)n2)cc1 | -7% | 79µM* | -2% | ? | ? | 4%
CCN(CC)S(=O)(=O)c1ccc(NC(=O)Cc2cccs2)cc1 | ? | 71µM* | 27µM* | -7%[59 µM] | -23%[11.4 µM] | ?
Clc1ccc(SCNc2ccccc2Cl)cc1 | ? | 47% | 9.5µM* | 31% | 73% | 106%
